Measurements reported in PubChem BioAssay AID1377 (University of Pittsburgh Molecular Library Screening Center, 2008).
Several values for one entry are separate records, joined by “and”; a condition that tells them apart may be missing. Equal entries are not always repeated. Out of some 220,000 compounds screened, about 830 (0.38%) were called active. The entries come from a sample that favours actives as a whole. A number with no mark means an inactive call.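 How the source made its calls: active means activation, scaled between plate controls, above about 75% (limit read from the data); inactive means activation under that limit.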

Assay: inhibitors of zVAD-triggered necroptosis, primary screen, L929 cells (AID 1377);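 further: 0% = zVAD with DMSO and 100% = DMSO alone without zVAD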
Settings: ATP luminescence, 24 h, at 10 µM, active compounds read high; with zVAD 60 µM unless noted

Going from Clc1ccc2nc(-c3ccccc3)nc(C(Cl)Cl)c2c1 to Clc1ccc(-c2cc(-c3ccccn3)on2)c(Cl)c1, the viability rescue falls from 37.5% to -0.1%.

Going from NC(=O)C[n+]1cccc(C(N)=O)c1 to Cc1oc(C(N)=O)cc1COc1ccc(C(N)=O)cc1, the viability rescue falls from 1.24% to 1.12%.

Going from O=C(O)CCn1c(O)c(C=C2N=c3ccccc3=N2)sc1=S to Cn1c(=O)c2c(nc(NCc3ccccc3)n2CC(N)=O)n(C)c1=O, the viability rescue falls from -0.21% to -0.38%.

Compared with CCN(CC)CCNS(=O)(=O)c1ccc(/C=C/C(=O)O)cc1, COc1ccc(/C=N/NS(=O)(=O)c2ccc(NC(C)=O)cc2)cc1 is lower in viability rescue: 1.05% for the first, 0.07% for the second.

First: C/C(=C/C(=O)N1CCN(C)CC1)C(=O)O
Second: CC(=O)c1ccc(S(=O)(=O)N2CCN(c3nc4c(C)c(C)ccc4cc3C#N)CC2)cc1
The viability rescue of the first is lower: 0.98% for the first, 1.16% for the second.

Going from CSc1nc2c(c(=O)[nH]1)C(c1cccc(Cl)c1Cl)CC(=O)N2 (configuration not stated) to CCOC(=O)C(=O)C1C(=O)Nc2ccccc21 (configuration not stated), the viability rescue falls from 0.3% to -0.07%.

Compared with Cc1ccccc1C(=O)N1CCC(C(=O)Nc2ccc(S(=O)(=O)N(C)C(C)C)cc2)CC1, Cc1ccc(S(=O)(=O)N(C)CC(=O)OCC(=O)Nc2ccccc2)cc1 is higher in viability rescue: -0.58% for the first, 0.76% for the second.

First: NS(=O)(=O)c1cccnc1Nc1cccc(Cl)c1
Second: CC(C)n1cnc2c(Nc3cccc(Cl)c3)nc(N(CCO)CCCO)nc21
The viability rescue of the first is lower: -0.92% for the first, 20.9% for the second.

Compared with CC(=O)Nc1ccc(S(=O)(=O)NCC(=O)OCc2cc(=O)oc3ccc4ccccc4c23)cc1, CN(C)S(=O)(=O)c1ccc(NC(=O)COC(=O)Cn2[nH]c(=O)c3ccccc3c2=O)cc1 is lower in viability rescue: 0.62% for the first, 0.01% for the second.

Compared with c1ccc(Nc2nc(N3CCOCC3)c3ccccc3n2)cc1, O=C(CSc1ccc([N+](=O)[O-])cn1)Nc1ccc(N2CCOCC2)cc1 is higher in viability rescue: -0.17% for the first, 16.6% for the second.

Compared with CCOc1ccc(Nc2nc(Cl)nc(N3CCN(c4ccc(OC)cc4)CC3)n2)cc1, COc1ccc(CNC(=O)CN2CCC(n3nnc4cc(F)ccc43)CC2)cc1 is lower in viability rescue: 0.74% for the first, -0.59% for the second.

Going from CC(C)NC(=O)/C(C#N)=C\c1ccc(N(C)C)c(Br)c1 to COC(=O)c1cccnc1NC(=S)NC(C)C, the viability rescue falls from 0.11% to -0.14%.

Compared with COc1ccc(C2CC(c3cccs3)Nc3nnnn32)cc1 (configuration not stated), COc1ccc(CN2C(=O)C(C)S/C2=N/N=C/c2ccco2)cc1 (configuration not stated) is lower in viability rescue: 2.51% for the first, 0.28% for the second.

Going from C/C(Cc1ccccc1)=N\NC(=O)CNC(=O)c1ccc2c(c1)OCCO2 to COCCN(C(=O)c1ccccc1F)c1c(N)n(Cc2ccccc2)c(=O)[nH]c1=O, the viability rescue rises from 0.03% to 1.78%.

Compared with COc1cccc(Nc2nc(N)c([N+](=O)[O-])c(NCc3ccco3)n2)c1, COC(=O)c1[nH]c2ccccc2c1NS(=O)(=O)c1ccc(OC)cc1OC is higher in viability rescue: -0.44% for the first, -0.08% for the second.

Compared with COc1cc2c(cc1O)[C@H](Cc1ccc(Oc3cc(C[C@@H]4NCCc5cc(OC)c(O)cc54)ccc3O)cc1)NCC2, CCOc1cc2[nH]c(=O)n(Cc3ccc(C(=O)NCCCN4CCCC4=O)cc3)c(=O)c2cc1OCC is lower in viability rescue: 5.53% for the first, 0.03% for the second.

Going from O=C(/C=C/c1cccs1)NCc1cccnc1 to O=C(/C=C/c1ccccc1[N+](=O)[O-])NCC1CCCO1 (configuration not stated), the viability rescue rises from 0.04% to 1.4%.

First: O=C(Nc1ccc(Cl)cn1)c1cnn2cccnc12
Second: O=C(Nc1ccccc1)Nc1ccc(C(F)(F)F)cn1
The viability rescue of the first is lower: -0.65% for the first, 16.8% for the second.

Going from CNC(=S)N/N=C/c1cn(Cc2ccc(C)cc2)c2ccccc12 to Cc1ccc(NC(=O)Cn2cccc2C2=NC(c3ccccc3)CO2)c(C)c1 (configuration not stated), the viability rescue falls from 0.34% to -0.00089%.

Compared with COCCNC(=O)c1ccccc1NS(=O)(=O)c1ccc(C)c([N+](=O)[O-])c1, Cc1csc(NC(=O)Nc2ccccc2[N+](=O)[O-])n1 is lower in viability rescue: 0.95% for the first, 0.75% for the second.

First: Cc1cc(=O)oc2cc(OCC(=O)Nc3nnc(C4CC4)s3)ccc12
Second: O=C(Nc1nnc(C2CC2)s1)C1=NN(C2CCS(=O)(=O)C2)C(=O)CC1 (configuration not stated)
The viability rescue of the first is lower: -0.67% for the first, 1.75% for the second.

Compared with COc1cc(/C=N\Nc2nc(-c3cccs3)c(NC(C)=O)s2)ccc1O, CCNc1nc(NCC)nc(N/N=C/c2ccc(O)c(OC)c2)n1 is lower in viability rescue: 2.98% for the first, 0.27% for the second.

First: COc1cc2nc(Cl)nc(NCCO)c2cc1OC
Second: COc1ccc(Br)c2c1C(=O)CC2
The viability rescue of the first is lower: 0.24% for the first, 1.09% for the second.

First: CC1CC(C)(C)n2c(O)c(N=NC(N)=S)c3cccc1c32 (configuration not stated)
Second: O=S(=O)(NC1CC1)c1ccc2c3c(cccc13)CC2
The viability rescue of the first is lower: -0.69% for the first, 2.42% for the second.

Compared with COc1ccccc1/C=C/CN1CCC(CO)(Cc2ccccc2)CC1, COc1ccccc1N=Cc1c(O)c2ccccc2oc1=O is lower in viability rescue: 0.85% for the first, -0.1% for the second.

First: NC(=O)COC(=O)/C=C/c1ccc2ccccc2n1
Second: O=C(/C=C/c1ccccc1[N+](=O)[O-])OC1CCCCC1=O (configuration not stated)
The viability rescue of the first is higher: 10.8% for the first, -0.52% for the second.

Compared with Brc1cc(/C=N/n2cnnc2)oc1Br, Cc1cc(C(=O)NNS(=O)(=O)c2ccccc2C(F)(F)F)nn1C(C)(C)C is lower in viability rescue: 0.56% for the first, 0.49% for the second.

Compared with Cc1nnc(OCC(=O)NCCC2=CCCCC2)c2ccccc12, Cc1cccc(C(=O)N2CCC(c3nc4ccccc4s3)CC2)c1 is higher in viability rescue: 0.41% for the first, 12.5% for the second.

First: CC(C)=CCN1CCN(Cc2ccc(Oc3ncccn3)cc2)CC1CCO (configuration not stated)
Second: OCC(CO)(CO)NCc1ccc(-c2ccccc2)cc1
The viability rescue of the first is lower: -0.77% for the first, 3.78% for the second.

Going from CCc1ccc(C2C(C#N)=C(N)N(N3CCOCC3)C3=C2C(=O)CC(C)(C)C3)s1 (configuration not stated) to NC1=NC[C@@H](Cc2ccc(O)cc2)N1CC1CCCCC1, the viability rescue rises from -0.95% to 0.84%.

First: c1ccc2c(c1)CSc1sccc1C2=C1CCNCC1
Second: CC(=O)Nc1cccc(C(=O)Nc2nc(C)cs2)c1
The viability rescue of the first is higher: 1.55% for the first, -1.49% for the second.

Cc1cccc(C)c1NC(=O)CSc1ccc([N+](=O)[O-])cn1 gave a viability rescue of 1.1%.

With Oc1ccc(-c2onc3ccc(Cl)cc23)cc1 the viability rescue was 82.9% (active).
In the case of OCCCNc1nccc(-c2cc(Nc3cccc(Cl)c3)ncn2)n1, the viability rescue is reported as 103% (active).
For COc1ccc(Nc2ncc(F)c(N3CCOCC3)n2)cc1, the viability rescue was 75.1% (active).
For Cc1cc(-n2cnc(-c3cn(C)nc3C)n2)no1, the viability rescue was 80.2% (active).
For CC[C@H]1CN2CCc3cc(OC)c(OC)cc3[C@@H]2C[C@@H]1C[C@H]1NCCc2cc(OC)c(OC)cc21, the viability rescue was 79.5% (active).
For Cc1ccc(Nc2ccccc2N)cc1, the viability rescue was 75.5% (active).
In the case of Cc1cc(NC(=O)c2cnn3cccnc23)n(-c2ccccc2)n1, the viability rescue is reported as 77.7% (active).
For COc1cc(/C=N/Nc2nc3ccccc3s2)ccc1O, the viability rescue was 77.5% (active).
For CC(=O)c1ccc(S(=O)(=O)N2CCN(C(=O)/C=C/c3ccc4ccccc4n3)CC2)cc1, the viability rescue was 75.2% (active).
For O=C(COc1cccc(-n2cnnn2)c1)NCCC1=CCCCC1, the viability rescue was 78.2% [with zVAD 20 µM] (active).
In the case of COc1ccc(N=Cc2c(O)[nH]c3ccccc23)cc1OC, the viability rescue is reported as 76.4% [with zVAD 20 µM] (active).
In the case of COc1cc(N=Cc2c(O)[nH]c3ccccc23)cc(OC)c1OC, the viability rescue is reported as 78.4% [with zVAD 20 µM] (active).
In the case of Oc1ccc(/C=N/Nc2ccc(C(F)(F)F)cn2)cc1O, the viability rescue is reported as 78.6% (active).
For Cc1csc(NC(=O)NC2(C(F)(F)F)Oc3ccccc3O2)n1, the viability rescue was 78.5% [with zVAD 20 µM] (active).
With CC1CCCCC1NC(=O)/C(C#N)=C/C=C/c1ccccc1[N+](=O)[O-] (configuration not stated) the viability rescue was 77% (active).
In the case of C=CCn1c(P(C)(=O)O)nc2ccccc21, the viability rescue is reported as 0.44% and 0.28%.
With O=C(CSc1ccc([N+](=O)[O-])cn1)Nc1ccc(N2CCOCC2)c(Cl)c1 the viability rescue was 80.2% (active).

Compared with CCCOC(=O)c1c(NC(=O)c2cnn3c2NC(c2ccccc2)CC3C(F)(F)F)sc2c1CCCC2 (configuration not stated), Cc1ccc(C)c(NC(=O)C2Cc3ccccc3CN2C(=O)OCc2ccccc2)c1 (configuration not stated) is lower in viability rescue: 7.75% [with zVAD 20 µM] for the first, 0.1% [with zVAD 20 µM] for the second.

First: Nc1ccc(Nc2ccccc2)cc1
Second: Cc1ccc(Nc2nnc(SCc3ccccc3)s2)cc1
The viability rescue of the first is lower: 0.51% [with zVAD 20 µM] for the first, 1.32% [with zVAD 20 µM] for the second.

First: Cc1cc(NC(=O)Nc2ccccc2)n(-c2ccccc2)n1
Second: Cc1nccn1CC(=O)N/N=C/c1ccc(O)c(O)c1
The viability rescue of the first is higher: 0.11% [with zVAD 20 µM] for the first, 0.09% [with zVAD 20 µM] for the second.

Compared with O=C(COc1ccc(Cl)cc1)NCCC1=CCCCC1, CCCN=C1NC(=O)C(CC(=O)NCCc2ccc(OC)c(OC)c2)S1 (configuration not stated) is higher in viability rescue: 0.15% [with zVAD 20 µM] for the first, 0.51% [with zVAD 20 µM] for the second.

Compared with COCC(=O)N=Nc1c(O)[nH]c2ccccc12, CN=c1scc(-c2cc(OC)ccc2OC)n1/N=C/c1c(C)[nH]c2ccccc12 is higher in viability rescue: -0.49% [with zVAD 20 µM] for the first, 3.26% [with zVAD 20 µM] for the second.

First: COc1cc(Cl)c(C)cc1NC(=O)COC(=O)c1cc(SC)ccc1Cl
Second: COc1ccc(Cl)cc1NC(=O)COC(=O)C(CC(C)C)N1C(=O)C2CC=CCC2C1=O (configuration not stated)
The viability rescue of the first is lower: -0.03% [with zVAD 20 µM] for the first, 0.49% [with zVAD 20 µM] for the second.
